Inconclusive results are not listed. The source made the active and inactive calls. Unless noted, calls come from the whole dose curve; as a rule, active = well fitted curve in the direction sought with a large enough effect in the repeat runs; inconclusive = weak or mixed curves; inactive = no such curve, though single readings can be large; an effect the other way counts as inactive or inconclusive.

These results are taken from PubChem BioAssay (Tox21).

Assay [1] can be described thus: qHTS assay to identify small molecule antagonists of the peroxisome proliferator-activated receptor gamma (PPARg) signaling pathway - cell viability counter screen (AID 743194). Note: nearly all actives have a fitted effect of over 55% in size. Note: potency is the fitted concentration of half-maximal effect. The method, boiled down: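 PPARg-UAS-bla HEK293H cells were plated, rested 5 h at 37 C, then treated with compounds plus rosiglitazone (50 nM final) for 17 h at 37 C; viability was then read by CellTiter-Glo luminescence after 30 min at room temperature.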
(qHTS replaces the single test concentration by a dilution series.)

Assay [2] is described as follows: qHTS assay for small molecule activators of the heat shock response signaling pathway - cell viability counter screen (AID 743209). Note: nearly all actives have a fitted effect of over 50% in size. Note: potency is the fitted concentration of half-maximal effect. Put shortly: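 Luminescence from CellTiter-Glo, added after the beta-lactamase FRET read, gave the viability signal. Cells were HSE-bla HeLa treated with DMSO-dissolved compounds for 5 h at 37 C following overnight plating.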
A short description of assay [3]: qHTS assay for small molecule activators of the heat shock response signaling pathway (AID 743210; active = well fitted activation curve with a large enough effect in the signal ratio in the repeat runs, with a control signal flat, not every such curve was filed as active; the % refers to the signal ratio; note: potency is the fitted concentration of half-maximal effect;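 for activation: HeLa cells with beta-lactamase reporter driven by heat shock elements; series mostly up to about 63 µM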). Put shortly: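 Reporter gene assay: HeLa cells stably bearing an HSE-bla construct, compound treatment 5 h at 37 C, LiveBLAzer substrate 2.5 h at RT, fluorescence intensity.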
The nature of assay [4]: qHTS assay to identify small molecule agonists of the peroxisome proliferator-activated receptor delta (PPARd) signaling pathway - cell viability counter screen (AID 743211). Note: nearly all actives have a fitted effect of over 55% in size. Note: potency is the fitted concentration of half-maximal effect. The method, boiled down:
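Viability was measured as CellTiter-Glo luminescence (30 min, room temperature) in the same wells as the beta-lactamase readout. GeneBLAzer PPARd UAS-bla HEK293H cells received compound after 5 h plating and were incubated 17 h at 37 C.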

Assay [5] is described as follows: qHTS assay to identify small molecule antagonists of the peroxisome proliferator-activated receptor delta (PPARd) signaling pathway - cell viability counter screen (AID 743213). Note: nearly all actives have a fitted effect of over 50% in size. Note: potency is the fitted concentration of half-maximal effect. The method, boiled down: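 Luminescence from CellTiter-Glo, added after the bla read and incubated 30 min at room temperature, gives viability of HEK293H PPARd-bla cells exposed to compounds for 17 h at 37 C with 300 nM L165041.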

Assay [6] is described as follows: qHTS assay to identify small molecule agonists of the farnesoid-X-receptor (FXR) signaling pathway - cell viability counter screen (AID 743218). Note: nearly all actives have a fitted effect of over 45% in size. Note: potency is the fitted concentration of half-maximal effect. Put shortly:
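HEK 293T FXR-bla cells; 5 h pre-incubation, 16 h compound exposure at 37 C; LiveBLAzer substrate 2 h RT, then CellTiter-Glo 30 min RT, luminescence.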

Assay [7] is described as follows: qHTS assay to identify small molecule antagonists of the farnesoid-X-receptor (FXR) signaling pathway - cell viability counter screen (AID 743221; active = well fitted cell-killing curve with a large enough effect in the repeat runs, not every such curve was filed as active; note: nearly all actives have a fitted effect of over 50% in size; note: potency is the fitted concentration of half-maximal effect). Put shortly: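 Cytotoxicity counter screen run in the FXR-bla reporter wells: HEK 293T cells exposed to compound with 50 uM (final) chenodeoxycholic acid for 16 h, 37 C, then viability measured by CellTiter-Glo luminescence after 30 min, room temperature.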

Assay [8] concerns the target Peroxisome proliferator-activated receptor gamma (Homo sapiens) (UniProt P37231). The experiment in a line: qHTS assay to identify small molecule antagonists of the peroxisome proliferator-activated receptor gamma (PPARg) signaling pathway (AID 743191; calls by dose curve; note: series mostly up to about 63 µM; nearly all actives have a fitted effect of over 30% in size). The method, boiled down: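 GeneBLAzer PPARg UAS-bla HEK293H cells carrying a UAS-driven beta-lactamase reporter were plated at 3000 cells/well, preincubated 5 h at 37C, then given compound for 17 h at 37C; LiveBLAzer B/G FRET substrate was read after 1 h at room temperature.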

The nature of assay [9]: qHTS assay for small molecule agonists of the antioxidant response element (ARE) signaling pathway - cell viability counter screen (AID 743203; calls by dose curve; note: nearly all actives have a fitted effect of over 55% in size; note: potency is the fitted concentration of half-maximal effect). The method, boiled down:
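HepG2 cells carrying ARE-driven beta-lactamase; 2,000 cells/well; 5 hrs plating; compound pinned from DMSO; 16 hrs 37C/5% CO2; CellTiter-Glo added; 30 min RT; luminescence.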

The target in assay [10] is Peroxisome proliferator-activated receptor delta (Homo sapiens) (UniProt Q03181). The experiment in a line: qHTS assay to identify small molecule agonists of the peroxisome proliferator-activated receptor delta (PPARd) signaling pathway (AID 743212; calls by dose curve). Put shortly:
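A PPARd-bla HEK293H line with beta-lactamase under an Upstream Activator Sequence is treated with compounds at 37 C. Substrate loading for 2 h at room temperature precedes the fluorescence measurement.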

The target is the same in assay [11]. The experiment in a line: qHTS assay to identify small molecule antagonists of the peroxisome proliferator-activated receptor delta (PPARd) signaling pathway (AID 743215; active = well fitted inhibition curve with a large enough effect in the signal ratio in the repeat runs, not every such curve was filed as active; the % refers to the signal ratio;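 note: cells stimulated with agonist L165041 at 300 nM final during compound exposure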; note: potency is the fitted concentration of half-maximal effect). The method, boiled down: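 Read-out is beta-lactamase FRET fluorescence, measured 2 h after substrate addition at room temperature. Beforehand, UAS-bla HEK293H cells carrying the PPARd reporter were exposed to compounds with L165041 at 300 nM final for 17 h at 37 C.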

Assay [12] addresses Vitamin D3 receptor (Homo sapiens) (UniProt P11473). The experiment in a line: qHTS assay to identify small molecule agonists of the vitamin D receptor (VDR) signaling pathway (AID 743222; calls by dose curve). Put shortly:
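VDR-bla cells, 2,000/well; 4 h preincubation 37C; cpd (DMSO) 16 h; LiveBLAzer B/G substrate 2 h RT; fluorescence intensity read.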

For assay [13] the target is unchanged. The experiment in a line: qHTS assay to identify small molecule antagonists of the vitamin D receptor (VDR) signaling pathway (AID 743223; active = well fitted inhibition curve with a large enough effect in the signal ratio in the repeat runs, not every such curve was filed as active; the % refers to the signal ratio). Put shortly: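 Antagonist mode: compound added to VDR-bla cells alongside agonist 1alpha,25-dihydroxyvitamin D3 (3 nM final), incubation 16 h at 37C. Read-out is LiveBLAzer FRET fluorescence, 2 h at room temperature.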

Assay [14] can be described thus: qHTS assay for small molecule agonists of the antioxidant response element (ARE) signaling pathway (AID 743202; active = well fitted activation curve with a large enough effect in the signal ratio in the repeat runs, not every such curve was filed as active; the % refers to the signal ratio; note: potency is the fitted concentration of half-maximal effect). The method, boiled down:
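Compounds delivered in DMSO to ARE-bla HepG2 cells (2,000 cells/well, pre-incubated 5 h) and left 16 h at 37 C. LiveBLAzer B/G FRET substrate then added for 2 h at RT before fluorescence reading.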

Assay [15] has as its target Bile acid receptor (Homo sapiens) (UniProt Q96RI1). The experiment in a line: qHTS assay to identify small molecule antagonists of the farnesoid-X-receptor (FXR) signaling pathway (AID 743217; active = well fitted inhibition curve with a large enough effect in the signal ratio in the repeat runs, not every such curve was filed as active; the % refers to the signal ratio). Put shortly: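 HEK 293T FXR-UAS-bla, 5000 cells/well; compound + CDCA 50 uM final; 16 h, 37 °C; B/G FRET substrate 2 h RT; fluorescence.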
The target is the same in assay [16]. The experiment in a line: qHTS assay to identify small molecule agonists of the farnesoid-X-receptor (FXR) signaling pathway (AID 743220; active = well fitted activation curve with a large enough effect in the signal ratio in the repeat runs, not every such curve was filed as active; the % refers to the signal ratio). The method, boiled down: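 Beta-lactamase reporter under UAS control in GeneBLAzer FXR HEK 293T cells (5000/well) measured with LiveBLAzer FRET substrate after 2 h at room temperature. Compound exposure lasted 16 h at 37C.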

Assay [17] in a line: qHTS assay to identify small molecule that activate the aryl hydrocarbon receptor (AhR) signaling pathway - cell viability counter screen (AID 743086). Note: nearly all actives have a fitted effect of over 45% in size. Note: potency is the fitted concentration of half-maximal effect. Put shortly: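 HepG2-AhR-luc (HG2L7.5c1) cells, 4000/well, were preincubated 5 h at 37C, exposed to compound in qHTS format for 24 hr at 37C, then given CellTiter-Fluor for 30 min; viability was read as fluorescence in the reporter wells.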

Sequence of Vitamin D3 receptor (Homo sapiens) (P11473 whole entry, looked up): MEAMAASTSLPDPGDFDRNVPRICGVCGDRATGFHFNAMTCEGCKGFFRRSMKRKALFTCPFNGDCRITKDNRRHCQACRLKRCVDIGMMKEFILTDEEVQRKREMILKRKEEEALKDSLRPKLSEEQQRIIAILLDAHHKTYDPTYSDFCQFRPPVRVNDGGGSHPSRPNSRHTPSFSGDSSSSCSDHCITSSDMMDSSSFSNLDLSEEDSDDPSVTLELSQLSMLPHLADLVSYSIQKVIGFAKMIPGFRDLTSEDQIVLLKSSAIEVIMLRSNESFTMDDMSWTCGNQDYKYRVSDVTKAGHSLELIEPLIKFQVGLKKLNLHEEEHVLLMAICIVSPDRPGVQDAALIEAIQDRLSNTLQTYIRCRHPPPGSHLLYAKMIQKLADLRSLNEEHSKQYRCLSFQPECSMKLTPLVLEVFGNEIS
Sequence of Peroxisome proliferator-activated receptor delta (Homo sapiens) (Q03181 whole entry, looked up): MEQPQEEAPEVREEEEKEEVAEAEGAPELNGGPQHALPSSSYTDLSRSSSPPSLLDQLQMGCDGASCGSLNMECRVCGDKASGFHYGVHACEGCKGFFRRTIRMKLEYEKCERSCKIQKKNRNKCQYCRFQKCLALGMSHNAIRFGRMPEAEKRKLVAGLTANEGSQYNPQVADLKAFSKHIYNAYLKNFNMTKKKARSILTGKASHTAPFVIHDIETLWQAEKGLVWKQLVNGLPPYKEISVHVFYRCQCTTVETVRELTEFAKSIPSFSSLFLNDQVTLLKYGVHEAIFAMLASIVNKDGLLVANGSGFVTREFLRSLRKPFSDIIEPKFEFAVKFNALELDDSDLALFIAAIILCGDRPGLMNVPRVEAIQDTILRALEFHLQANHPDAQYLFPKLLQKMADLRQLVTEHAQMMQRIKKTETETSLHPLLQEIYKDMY
Sequence of Bile acid receptor (Homo sapiens) (Q96RI1 whole entry, looked up): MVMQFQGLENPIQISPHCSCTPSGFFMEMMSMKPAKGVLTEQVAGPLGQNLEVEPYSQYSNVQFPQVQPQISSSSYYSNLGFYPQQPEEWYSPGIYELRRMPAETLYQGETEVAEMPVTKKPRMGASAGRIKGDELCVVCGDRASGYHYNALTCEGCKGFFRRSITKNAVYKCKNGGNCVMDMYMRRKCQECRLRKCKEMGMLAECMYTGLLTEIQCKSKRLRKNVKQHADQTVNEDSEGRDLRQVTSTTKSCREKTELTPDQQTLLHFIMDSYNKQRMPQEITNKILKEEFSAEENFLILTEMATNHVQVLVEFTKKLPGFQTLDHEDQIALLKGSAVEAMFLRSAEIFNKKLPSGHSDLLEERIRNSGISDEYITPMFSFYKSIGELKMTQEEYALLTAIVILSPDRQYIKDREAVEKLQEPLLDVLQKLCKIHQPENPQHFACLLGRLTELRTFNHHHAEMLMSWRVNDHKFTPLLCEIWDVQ
Sequence of Peroxisome proliferator-activated receptor gamma (Homo sapiens) (P37231 whole entry, looked up): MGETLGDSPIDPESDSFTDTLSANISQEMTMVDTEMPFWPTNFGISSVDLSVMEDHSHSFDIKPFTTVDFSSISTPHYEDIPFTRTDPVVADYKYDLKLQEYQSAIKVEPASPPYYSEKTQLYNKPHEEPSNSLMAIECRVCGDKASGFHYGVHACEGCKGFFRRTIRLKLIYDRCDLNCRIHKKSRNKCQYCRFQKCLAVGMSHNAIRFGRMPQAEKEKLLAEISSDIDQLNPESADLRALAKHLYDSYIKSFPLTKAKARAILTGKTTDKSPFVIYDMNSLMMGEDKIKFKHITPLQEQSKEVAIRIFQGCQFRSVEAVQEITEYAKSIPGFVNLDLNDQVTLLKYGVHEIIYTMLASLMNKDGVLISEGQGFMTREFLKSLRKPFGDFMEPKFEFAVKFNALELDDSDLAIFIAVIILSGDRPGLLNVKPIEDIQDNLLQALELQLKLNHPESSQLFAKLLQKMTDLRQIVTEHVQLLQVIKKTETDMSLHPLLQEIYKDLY

For the compound `CN1CCC(Nc2ncc3ncnc(Nc4ccc(F)c(Cl)c4)c3n2)CC1`, the Potency result in assay [1] and in assay [2] was “inactive” throughout. In addition, the Potency in assay [3] was 13.9 µM (active); in [4], 23.7 µM (active); in assay [5], 5.96 µM (active); in assay [6] it was 11.9 µM (active); in [7], 29.8 µM (active).

Consider `CN(C)CCCOC1(Cc2ccccc2)CCCCCC1`, for which the Potency entry in assay [8], in assay [1], in [9], in assay [2], in assay [3] and in assay [4] was “inactive” in each case. Further, the Potency result in assay [10], in assay [5], in assay [11], in assay [7], in assay [12] and in assay [13] was “inactive” throughout.

As to `CCc1cc(SCc2sc(-c3ccc(C(F)(F)F)cc3)nc2CN2CCN(c3ccc(OC)cc3)CC2)ccc1OCC(=O)O`, the Potency in assay [1] is 24.5 µM (active); in assay [9] it was 15.4 µM (active); in [2], 24.5 µM (active); in assay [4] it was 7.76 µM (active); in assay [6], 7.76 µM (active); in [7] it was 19.5 µM (active).

As to `N#CC1(c2ccc(F)cc2)CCC(=O)CC1`, the Potency result in assay [8], in assay [1], in assay [14], in assay [9], in [2] and in [3] was “inactive” in each case. The Potency entry in assay [4], in [10], in [5], in assay [11], in assay [15] and in assay [6] was “inactive” each time. The Potency entry in assay [16], in assay [7], in [12] and in assay [13] was “inactive” each time.

As to `Nc1nc2ccccc2n1Cc1ccc(F)cc1`, the Potency entry in [9], in [2], in assay [10], in assay [5], in [6] and in [7] was “inactive” in each case. Moreover, the Potency entry in assay [12] is “inactive”.

`Clc1ccc(C(Cn2ccnc2)OCc2ccc(Sc3ccccc3)cc2)c(Cl)c1` (stereo unspecified): in assay [4], the Potency was 29.8 µM (active). The Potency result in assay [10], in assay [5], in assay [11] and in [12] was “inactive” in each case.

Turning to `NC(=O)C1(N2CCCCC2)CCN(CCCN2c3ccccc3CCc3ccc(Cl)cc32)CC1`, the Potency in assay [1] was 29.8 µM (active); in assay [9], 16.8 µM (active); in assay [4] it was 11.9 µM (active); in assay [5] it was 18.8 µM (active); in assay [11], 29.8 µM (active); in assay [6], 11.9 µM (active). In assay [7], the Potency is 29.8 µM (active).

As to `O=[N+]([O-])c1cc([N+](=O)[O-])c2ccc(S(=O)(=O)O)cc2c1O`, the Potency in [17] is 24.2 µM (active). Besides, the Potency result in assay [1], in assay [9], in assay [2], in assay [5], in assay [6] and in assay [7] was “inactive” each time.

Turning to `O=CC=C(c1ccccc1)c1ccccc1`, the Potency entry in [17], in [9], in assay [2], in assay [10] and in assay [15] was “inactive” in each case. Further, in assay [14], the Potency is 43.6 µM (active).

Regarding `CC(C)C(C)(C)C(C)(C)C(C)(C)S`, in assay [2], the Potency result was “inactive”.

As for `Cc1[nH]nc2c1N=C(c1ccccc1Cl)c1cc([N+](=O)[O-])ccc1N2`, the Potency in assay [17] was 48.6 µM (active); in assay [1], 38.9 µM (active); in assay [9] it was 15.4 µM (active); in [2], 15.5 µM (active); in assay [4], 5.49 µM (active); in assay [11] it was 24.5 µM (active). Moreover, the Potency in assay [6] is 24.5 µM (active). The Potency result in assay [10] and in [7] was “inactive” throughout.

Take `Cc1cc(=O)oc2cc(N(C)C)ccc12`: the Potency entry in [1], in assay [9], in [2], in assay [4], in assay [5] and in assay [6] was “inactive” each time. The Potency entry in assay [7] is “inactive”. Besides, the Potency in [3] was 34.7 µM (active).

With `O=C(N/N=C/c1ccccc1O)c1ccncc1`, the Potency entry in assay [1], in assay [6] and in assay [7] was “inactive” each time. For the same compound, the Potency in [11] is 2.11 µM (active).

On to `COc1cccc(N)c1`, for which the Potency entry in [17], in assay [9], in [2], in assay [3], in [4] and in assay [15] was “inactive” in each case. The Potency result in [7] is “inactive”.

As to `CC(C)(C)C1CCC(CC2=C(O)c3ccccc3C(=O)C2=O)CC1` (stereo unspecified), the Potency in assay [14] was 2.11 µM (active). Further, the Potency result in assay [9], in assay [2], in assay [3] and in [10] was “inactive” in each case.

Take `O=c1c(-c2ccccc2)c1-c1ccccc1`: the Potency result in [17], in assay [9] and in assay [2] was “inactive” each time. Moreover, the results for the Potency in [6] and in assay [7] were 9.44 µM (active) and 13.3 µM (active), respectively.

Turning to `CCCN(CCC)C(=O)C(CCC(=O)OCCCN1CCN(CCOC(=O)Cc2c(C)n(C(=O)c3ccc(Cl)cc3)c3ccc(OC)cc23)CC1)NC(=O)c1ccccc1` (stereo unspecified), the Potency was 21.1 µM (active) in assay [17]; 23.7 µM (active) in [4]; 21.1 µM (active) in assay [5]; 26.6 µM (active) in [11]; 16.8 µM (active) in [6]; 26.6 µM (active) in assay [7]. In addition, the Potency result in assay [14], in assay [9] and in [16] was “inactive” throughout.
